The target of experiment [1] is Nucleoprotein (Lymphocytic choriomeningitis virus (strain Armstrong)) (UniProt P09992). The experiment in a line: qHTS for Inhibitors of the Functional Ribonucleoprotein Complex (vRNP) of Lymphocytic Choriomeningitis Arenaviruses (LCMV): LCMV Primary Screen - GLuc reporter signal (AID 1347086; calls by dose curve; also: nearly all actives have a fitted effect of over 70% in size; also: potency is read from the fitted curve at half-maximal effect).
Experiment [2] is described as follows: qHTS of pediatric cancer cell lines to identify multiple opportunities for drug repurposing: Primary screen for TC32 cells (AID 1347089). Also: nearly all actives have a fitted effect of over 60% in size. Also: potency is read from the fitted curve at half-maximal effect. The gist of the method:
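qHTS, TC32, 48 h drug treatment, CellTiter-Glo luminescence as a proxy for metabolically active cells; primary top concentration 46 µM (MIPE 11-pt, NPC 8-pt); confirmatory 11-pt.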
A general note: Quantitative high-throughput screening tests each substance at several concentrations.

A short description of experiment [3]: qHTS of pediatric cancer cell lines to identify multiple opportunities for drug repurposing: Primary screen for DAOY cells (AID 1347090). Also: nearly all actives have a fitted effect of over 55% in size. Also: potency is read from the fitted curve at half-maximal effect. The gist of the method:
(§1)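 Cell viability, CellTiter-Glo luminescence; 500-1,000 cells/well, 8- or 11-point titration, 48 h compound exposure at 37 degrees C, 5% CO2. Controls: DMSO neutral, bortezomib 2.3 µM final as positive.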

Experiment [4] can be described thus: qHTS of pediatric cancer cell lines to identify multiple opportunities for drug repurposing: Primary screen for SJ-GBM2 cells (AID 1347091). Also: potency is read from the fitted curve at half-maximal effect. A digest of the protocol:
as §1

A short description of experiment [5]: qHTS of pediatric cancer cell lines to identify multiple opportunities for drug repurposing: Primary screen for A673 cells (AID 1347092). Also: nearly all actives have a fitted effect of over 45% in size. Also: potency is read from the fitted curve at half-maximal effect. A digest of the protocol: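 Luminescence from CellTiter-Glo, taken after 15 min at room temperature, served as the proxy for metabolically active cells following 48 h treatment. Both potency and efficacy were taken from curves fitted to the titration data.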

The nature of experiment [6]: qHTS of pediatric cancer cell lines to identify multiple opportunities for drug repurposing: Primary screen for BT-37 cells (AID 1347094). Also: potency is read from the fitted curve at half-maximal effect. A digest of the protocol:
(§2)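 Cells plated at 500-1,000/well in growth medium, compounds added after 5 h. MIPE tested at 11 points (from 0.78 nM), NPC at 8 points (from 0.59 nM). CellTiter-Glo luminescence after 48 h; concentration-response curves from primary screen.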

Experiment [7] is described as follows: qHTS of pediatric cancer cell lines to identify multiple opportunities for drug repurposing: Primary screen for NB-EBc1 cells (AID 1347095). Also: potency is read from the fitted curve at half-maximal effect. The gist of the method:
as §2

Experiment [8] is described as follows: qHTS of pediatric cancer cell lines to identify multiple opportunities for drug repurposing: Primary screen for U-2 OS cells (AID 1347096). Also: nearly all actives have a fitted effect of over 50% in size. The gist of the method:
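Cells (500-1,000/well) rested 5 h, then received compounds for 48 h; metabolically active cells were measured by CellTiter-Glo luminescence. Final concentrations spanned up to 46 µM (MIPE, 11-point) or 0.59 nM-46 µM (NPC, 8-point) in primary screens, 11-point in follow-ups.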

Experiment [9] is described as follows: qHTS of pediatric cancer cell lines to identify multiple opportunities for drug repurposing: Primary screen for Saos-2 cells (AID 1347097). Also: nearly all actives have a fitted effect of over 40% in size. Also: potency is read from the fitted curve at half-maximal effect. A digest of the protocol: as §2
A short description of experiment [10]: qHTS of pediatric cancer cell lines to identify multiple opportunities for drug repurposing: Primary screen for SK-N-MC cells (AID 1347093). Also: potency is read from the fitted curve at half-maximal effect. The gist of the method: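 Metabolically active cells were quantified by ATP-dependent luminescence (CellTiter-Glo, 15 min at room temperature) following 48 h treatment. Cells had been plated at 500-1,000 per well and settled for 5 h beforehand.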

“And” between values parts separate entries of the source, which are not always exact repeats. Equal entries are not always repeated. Inconclusive results are not listed. The source made the active and inactive calls. Unless noted, calls follow the shape of the dose curve; as a rule, active = well fitted curve in the direction sought with a large enough effect; inconclusive = small, poorly fitted or top-dose-only effect, or another doubt; inactive = no such curve, though single readings can be large; an effect the other way counts as inactive or inconclusive.

Consider 23 molecules from PubChem BioAssay (NCATS).

Nucleoprotein (Lymphocytic choriomeningitis virus (strain Armstrong)), sequence (P09992 whole entry, looked up): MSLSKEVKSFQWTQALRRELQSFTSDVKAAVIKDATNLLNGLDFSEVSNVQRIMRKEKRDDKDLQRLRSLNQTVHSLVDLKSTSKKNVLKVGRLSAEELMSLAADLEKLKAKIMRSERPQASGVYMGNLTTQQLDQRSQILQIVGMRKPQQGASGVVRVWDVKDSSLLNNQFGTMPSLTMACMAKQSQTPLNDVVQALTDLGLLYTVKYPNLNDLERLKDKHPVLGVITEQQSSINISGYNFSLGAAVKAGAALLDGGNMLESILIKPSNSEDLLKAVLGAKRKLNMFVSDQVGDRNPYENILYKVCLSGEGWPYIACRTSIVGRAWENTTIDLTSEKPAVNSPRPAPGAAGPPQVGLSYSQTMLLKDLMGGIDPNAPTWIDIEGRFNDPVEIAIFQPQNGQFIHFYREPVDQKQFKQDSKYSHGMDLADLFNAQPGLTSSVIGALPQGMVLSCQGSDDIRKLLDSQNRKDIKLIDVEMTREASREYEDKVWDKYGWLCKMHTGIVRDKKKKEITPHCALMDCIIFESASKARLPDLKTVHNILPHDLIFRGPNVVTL

Regarding `CCC1(CC)C(=O)NC(=O)NC1=O`, the Potency result in [1], in [2], in experiment [3], in experiment [4], in experiment [5] and in [6] was “inactive” throughout. For the same molecule, the Potency entry in experiment [7] and in experiment [8] was “inactive” in each case.

For `CCOC(C(=O)OCCN(C)C)(c1ccccc1)c1ccccc1`, the Potency entry in [1], in experiment [2], in experiment [3], in experiment [4], in experiment [5] and in experiment [6] was “inactive” throughout. The Potency result in experiment [7], in experiment [8] and in [9] was “inactive” each time.

For the molecule `CC(Cc1ccccc1)NCc1ccccc1Cl` (stereo not given), the Potency entry in experiment [1], in experiment [2], in experiment [3], in experiment [4], in experiment [6] and in [7] was “inactive” each time.

As to `CCOC(=O)C(c1c(O)c2ccccc2oc1=O)c1c(O)c2ccccc2oc1=O`, the Potency entry in experiment [1], in [2], in [3], in experiment [4], in [5] and in [6] was “inactive” each time. The Potency entry in experiment [7], in experiment [8] and in experiment [9] was “inactive” each time.

With `C[C@@H]1C[C@@H]([C@H](O)CC2CC(=O)NC(=O)C2)C(=O)[C@@H](C)C1`, the Potency is 1370 nM (active) in experiment [1]; 664 nM (active) and 523 nM (active) in [2]; 1.06 µM (active) and 1.18 µM (active) in experiment [3]; 266 nM (active) and 235 nM (active) in experiment [4]; 668 nM (active) and 372 nM (active) in [5]; 84.1 nM (active) and 74.3 nM (active) in experiment [10]. In addition, the Potency is 437 nM (active) and 385 nM (active) in experiment [6]; 841 nM (active) and 3.32 µM (active) in [7]; 1870 nM (active) in [9].

In the case of `CC1Sc2c(C(=O)O)c(=O)c3cc(F)c(N4CCNCC4)cc3n21` (stereo not given), the Potency result in [1], in experiment [2], in [3], in [4], in [6] and in [7] was “inactive” throughout. For the same molecule, the Potency result in experiment [8] and in [9] was “inactive” each time.

As to `O=C1NCN(c2ccccc2)C12CCN(CCCOc1ccc(F)cc1)CC2`, the Potency result in experiment [1], in [2], in experiment [3], in [5], in [10] and in experiment [7] was “inactive” each time. Besides, the Potency entry in experiment [8] is “inactive”. Further, the Potency in experiment [6] is 17.4 µM (active).

For the molecule `CN1C(=O)CN=C(c2ccccc2)c2cc([N+](=O)[O-])ccc21`, the Potency result in experiment [1], in [2], in [3], in experiment [4], in experiment [5] and in experiment [6] was “inactive” in each case. Further, the Potency result in experiment [7], in experiment [8] and in [9] was “inactive” in each case.

On to `C[N+]1(C)[C@@H]2CC[C@H]1CC(OC(=O)C(CO)c1ccccc1)C2` (stereo not given in full), for which the Potency entry in [1], in experiment [2], in experiment [3], in experiment [4], in experiment [5] and in experiment [6] was “inactive” each time. The Potency entry in experiment [7], in experiment [8] and in experiment [9] was “inactive” each time.

Regarding `COC(=O)C1=CCCN(C)C1`, the Potency result in experiment [1], in experiment [2], in [3], in experiment [4], in experiment [5] and in experiment [6] was “inactive” throughout. Moreover, the Potency entry in experiment [7], in experiment [8] and in [9] was “inactive” in each case.

On to `C=CCOC(Cn1ccnc1)c1ccc(Cl)cc1Cl` (stereo not given), for which the Potency result in [1], in experiment [2], in [3], in experiment [4], in experiment [10] and in [6] was “inactive” throughout. The Potency result in experiment [7], in experiment [8] and in [9] was “inactive” throughout.

Consider `C[C@H]1C(=O)O[C@@H]2CCN3CC=C(COC(=O)[C@](C)(O)[C@]1(C)O)[C@H]23`, for which the Potency entry in [1], in [2], in [3], in [4], in experiment [5] and in experiment [6] was “inactive” throughout. Besides, the Potency result in [8] and in [9] was “inactive” throughout. Besides, the Potency in [7] was 29.9 µM (active).

In the case of `CCCN(CCC)CCc1c[nH]c2ccccc12`, the Potency result in experiment [1], in [2], in [3], in experiment [4], in [6] and in experiment [7] was “inactive” each time. Further, in experiment [8], the Potency entry is “inactive”.

In the case of `CNC(C)Cc1ccccc1OC` (stereo not given), the Potency result in experiment [1], in experiment [2], in [3], in experiment [4], in [5] and in [6] was “inactive” in each case. For the same molecule, the Potency entry in [7] and in experiment [8] was “inactive” throughout.

In the case of `COc1cc(C[C@@H](C)N)c(OC)cc1C`, the Potency entry in experiment [1], in [2], in experiment [3], in [4], in [5] and in experiment [10] was “inactive” in each case. In addition, the Potency result in experiment [8] and in experiment [9] was “inactive” each time.

For `CCc1cc(OC)c(C[C@H](C)N)cc1OC`, the Potency result in [1], in experiment [2], in experiment [3], in [4], in experiment [6] and in experiment [7] was “inactive” in each case. The Potency result in [8] and in experiment [9] was “inactive” throughout.

On to `C=CC[C@]1(O)CC[C@H]2[C@@H]3CCC4=CC(=O)CCC4=C3C=C[C@@]21C`, for which the Potency result in [1], in experiment [2], in experiment [3], in experiment [4], in experiment [5] and in experiment [7] was “inactive” each time. In addition, the Potency result in experiment [8] and in experiment [9] was “inactive” each time.

For `c1ccc2nc(N3CCNCC3)ccc2c1`, the Potency result in experiment [1], in experiment [2], in experiment [3], in experiment [4], in experiment [5] and in experiment [6] was “inactive” throughout. Also, the Potency entry in experiment [7], in experiment [8] and in experiment [9] was “inactive” throughout.

Turning to `CN1C(=O)CN=C(c2ccccc2)c2cc(Cl)ccc21`, the Potency result in [1], in experiment [2], in experiment [3], in experiment [4], in [10] and in experiment [6] was “inactive” throughout. Moreover, the Potency entry in experiment [7], in experiment [8] and in experiment [9] was “inactive” each time.

In the case of `COc1ccc(C(=O)N2CCCC2=O)cc1`, the Potency entry in [1], in experiment [2], in experiment [3], in [4], in experiment [5] and in [6] was “inactive” each time. Moreover, the Potency result in experiment [7], in experiment [8] and in experiment [9] was “inactive” each time.

As for `C#C[C@]1(O)C=C[C@H]2[C@@H]3CCC4=CC(=O)CC[C@@H]4[C@H]3CC[C@@]21CC`, the Potency entry in [1], in [2], in experiment [3], in [4], in experiment [5] and in experiment [10] was “inactive” in each case. The Potency result in experiment [6], in experiment [8] and in experiment [9] was “inactive” each time.

As for `COc1cc(CC(C)N)cc2c1OCO2` (stereo not given), the Potency entry in [1], in [2], in experiment [3], in experiment [4], in experiment [10] and in experiment [6] was “inactive” in each case. In addition, the Potency entry in experiment [7], in [8] and in [9] was “inactive” in each case.

For `C[C@@H]1O[C@@H](O[C@@H]2C=C3CC[C@@H]4[C@H](CC[C@]5(C)[C@@H](c6ccc(=O)oc6)CC[C@]45O)[C@@]3(C)CC2)[C@H](O)[C@H](O)[C@H]1O`, in experiment [1], the Potency entry was “inactive”. Further, the Potency in [2] is 3.3 nM (active); in experiment [3] it was 2.1 nM (active); in [4], 6.7 nM (active); in [5], 2.7 nM (active); in experiment [10] it was 1 nM (active); in [6], 0.0025 µM (active). The Potency in experiment [7] was 0.0119 µM (active); in [9], 3.8 nM (active).
